Rows were chosen to be rich in hits. Some 2.4% of all compounds tested hit in one or more screens of this group.
D2 PAM-1: HTS Assay for Positive Allosteric Modulators of the Human D2 Dopamine Receptor: Primary Screen for Potentiators | 340,000 compounds, 0.34% hits | HEK293 T-REx D2, calcium flux, EC20 dopamine potentiation | potentiation, % at 10 µM;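 active = potentiation over 3 SD above the plate norm, cut at about 30% in these data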; also: 0% is about no effect
Target sequence (P14416 whole entry, looked up): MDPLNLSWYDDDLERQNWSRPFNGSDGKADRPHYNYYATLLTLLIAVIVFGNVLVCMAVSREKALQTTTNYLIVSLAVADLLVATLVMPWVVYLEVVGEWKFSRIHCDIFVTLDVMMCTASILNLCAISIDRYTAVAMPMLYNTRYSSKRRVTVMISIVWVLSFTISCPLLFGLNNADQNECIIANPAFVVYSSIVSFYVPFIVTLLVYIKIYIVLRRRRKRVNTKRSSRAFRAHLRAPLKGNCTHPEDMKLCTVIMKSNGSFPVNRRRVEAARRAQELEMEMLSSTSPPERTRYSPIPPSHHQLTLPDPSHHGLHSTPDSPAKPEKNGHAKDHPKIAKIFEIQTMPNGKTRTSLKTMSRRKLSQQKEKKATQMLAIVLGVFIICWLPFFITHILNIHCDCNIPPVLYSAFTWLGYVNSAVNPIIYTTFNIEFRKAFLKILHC
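Cells plated with tetracycline inducer and held overnight at 30 C; calcium dye loaded 30–90 min at room temperature; baseline taken, compound added and read 180 s; EC20 dopamine then added and read 180 s.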
D2 PAM-2: Beta-Arrestin HTS for Positive Allosteric Modulators of the Human D2 Dopamine Receptor: Potentiators; potentiation, % (no concentration beside the values); DiscoveRx D2 beta-arrestin cells, luminescence, 90 min; 100% = 57 uM dopamine signal; 360,000 compounds, 0.23% hits; D(2) dopamine receptor (Homo sapiens), P14416; in the data active = potentiation above about 50%; inconclusive = mostly about 30% to 49%
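PathHunter D2 cells, attached overnight at 37 deg C, received compound in DMSO plus dopamine at EC20 (50 nM final) for 90 min at 37 deg C. Beta-arrestin recruitment was read as luminescence after 1 h with detection reagent at ambient temperature.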
D2 ag-1: HTS Assay for Allosteric Agonists of the Human D2 Dopamine Receptor: Primary Screen for Agonists. HEK293 T-REx D2 cells, calcium flux agonist mode. activation, % at 2 µM. 340,000 compounds, 0.53% hits;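 active = activation over 3 SD above normal in the single-dose calcium agonist read, cut at about 30% in these data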; also: 0% is about no effect
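In this primary screen, compounds producing a positive calcium signal within 180 s of addition to tetracycline-induced, force-coupled HEK293 Trex D2 cells are flagged; cells are dye-loaded with a no-wash calcium kit beforehand.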
D2 ag-2: Beta-Arrestin HTS for Positive Allosteric Modulators of the Human D2 Dopamine Receptor: Agonists | D(2) dopamine receptor (Homo sapiens), P14416 | DiscoveRx PathHunter D2 beta-arrestin, luminescence, 90 min; 100% = 57 uM dopamine signal | activation, % (no concentration beside the values) | 360,000 compounds, 0.084% hits; in the data active = activation above about 40%; inconclusive = between about 15% and that limit
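Agonist mode: compounds alone added to overnight-plated D2 PathHunter cells for 90 min at 37 C, with 57 uM final dopamine (EC100) defining full response. Beta-arrestin recruitment detected by chemiluminescent reagent, read after 1 h at ambient temperature.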
D2 antag: HTS Assay for Allosteric Antagonists of the Human D2 Dopamine Receptor: Primary Screen for Antagonists; HEK293 TREx D2 cells, calcium flux, dopamine EC80; D(2) dopamine receptor (Homo sapiens), P14416; inhibition, % at 10 µM; 340,000 compounds, 2% hits; AID 485344, 2010; in the data active = inhibition above about 30%; inactive = below that, where a call was filed; also: 0% is about no effect
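HEK293 T-REx D2 cells, tet-induced, calcium dye no-wash. Cpd pintool add, 180 s kinetic, then EC80 DA, 180 s kinetic. Ca flux read.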
Numbers without * were called inactive; ? = inconclusive; · = no result given.

SMILES	D2 PAM-1	D2 PAM-2	D2 ag-1	D2 ag-2	D2 antag
COc1ccc(OCC(O)CNC(=O)Nc2cc(F)ccc2C)cc1 (centres undefined)	9.5	-31.7	-0.4	-3.5	38.2*
OC(CNCC#Cc1ccccc1)c1ccccc1 (centres undefined)	-4.6	-11.2	20.4	0.9	39.1*
COc1ccc(CNC(=O)c2cc3ccccn3n2)c(OC)c1	10.1	·	-0.1	·	·
CCN1CCC[C@H]1CNC(=O)c1c(O)c(Cl)cc(Cl)c1OC	-27.0	-27.0	-2.3	-7.2	76.0*
Cc1cccc(Nc2nnc(-c3ccc(C)c(S(=O)(=O)NCC4CCCO4)c3)c3ccccc23)c1 (centres undefined)	-13.2	·	-2.1	·	·
O=c1c2c(nc3cc(-c4ccccc4)[nH]n13)CCC2	-3.9	-9.2	-0.1	0.7	-19.4
CCOC(=O)C1(Cc2ccccc2)CCN(Cc2cnn(CC)c2)CC1	-3.8	-5.7	0.3	1.4	6.7
COc1cc2c(cc1OC)C(=Cc1ccc(N(C)C)cc1)C=C2	·	-9.7	·	-5.3	·
O=C(CNC(=O)c1cccs1)NCC(=O)OCc1ccc(F)cc1	35.1*	-15.4	-0.1	-1.9	3.3
CC(C)c1ccc(NC(=O)CS(=O)(=O)c2cccc3nsnc23)cc1	-11.0	·	0.2	·	·
CC(=O)c1c(-c2ccccc2)c2cc(Cl)ccc2[nH]c1=O	1.9	-46.2	-0.8	-0.6	74.9*
CCN(CC)CCNC(=O)c1ccc(Sc2ccc(C)cc2)c(NC(C)=O)c1	-31.1	-12.2	-0.6	-7.4	53.6*
CCC1CN(C(=O)N2CCC(C(=O)NCc3cccc(F)c3)CC2)c2cc(C)ccc2O1 (centres undefined)	2.1	·	0.4	·	·
CC(c1ccco1)N(C(=O)c1ccc(Cl)s1)c1ccccn1 (centres undefined)	-6.4	5.3	33.8*	8.2	-33.1
COc1ccc2c(c1)[nH]c1c(=O)n(/N=C/C3C(C)C=C(C)CC3C)c(=O)[nH]c12 (centres undefined)	·	7.7	-0.7	-1.7	29.4
N#CCc1ccc(C(=O)c2ccccc2)s1	15.6	-1.9	-0.2	3.9	40.0*
COc1ccc(C(=O)NCc2cn3ccsc3n2)cc1OC	33.1*	-1.9	1.2	-3.0	-5.4
CCOc1ccc(NC(=O)Cn2c(=O)n(Cc3ccc4c(c3)OCO4)c(=O)c3ccc(C(=O)NC4CCCCC4)cc32)cc1	22.1	·	0.5	·	·
FC(F)(F)c1cccc(N2CCN(CC3CC=CCC3)CC2)c1 (centres undefined)	-24.4	-29.8	0.6	0.8	73.2*
Cc1ccc(/C=C2\CCC3=C2OC(N)=C(C#N)C3c2ccc(C)cc2)cc1 (centres undefined)	-5.0	7.2	72.3*	-3.3	-35.3
COc1ccc(OC)c(S(=O)(=O)N2CCC(c3ccncc3)CC2)c1	·	·	-0.2	·	·
Cc1cc(C)nc(Nc2n[nH]c(Cc3ccccc3)n2)n1	-2.4	·	44.8*	·	0.1
CCOc1ccc(NC(=O)CSc2nc(-c3ccccc3)c3cc(OCC)ccc3n2)cc1	14.4	·	·	·	·
CCOc1ccc(-c2nn(-c3ccccc3)cc2C2NC(=O)NC(C)=C2C(=O)OC(C)C)cc1 (centres undefined)	-3.6	·	0.9	·	·
Cc1ccc(NC(=O)C2CCN(S(=O)(=O)c3ccc4c(c3)NC(=O)CO4)CC2)cc1	-19.5	-10.3	7.0	-2.7	32.0*
SMILES	D2 PAM-1	D2 PAM-2	D2 ag-1	D2 ag-2	D2 antag
COc1cc(C(=O)Nc2ccccc2OCc2cc(=O)n3cc(C)sc3n2)cc(OC)c1OC	6.3	·	-0.7	·	·
COc1ccc(C(CNC(=O)c2cccc(Br)c2)N2CCCC2)cc1 (centres undefined)	-22.5	-14.5	0.3	0.0	40.9*
COC(=O)c1ccc(/C=C/c2c(-c3ccc(OC)cc3)oc3ccccc23)cc1	4.0	-3.7	0.7	0.2	47.0*
CCN(C(=O)c1cnc(N2CCOCC2)c2ccccc12)c1cc(C)ccc1C	3.3	·	0.6	·	·
C=CCNc1nc(N2CCOCC2)nc(N2CCOCC2)n1	-14.2	0.5	-0.7	0.2	31.2*
O=C(O)CC/C(=N\Nc1ccc(S(=O)(=O)N2CCOCC2)cc1[N+](=O)[O-])c1cccs1	-1.7	-8.0	-1.4	-5.4	30.0*
Cc1ccc2c(c1)C1CN(C)CCC1N2S(=O)(=O)c1ccc(C#N)cc1 (centres undefined)	-5.0	-32.0	0.1	-2.9	39.5*
COc1ccc(C(=O)n2nc(-c3ccco3)nc2NCc2cccs2)cc1	-2.6	·	·	·	·
Cc1ccc(C(C)C)c(OCC(=O)Nc2c(C(=O)c3ccc(F)cc3)oc3ccccc23)c1	2.4	·	·	·	·
COc1ccccc1N1CCN(C(=O)c2cc3c(s2)CCCCC3)CC1	·	4.4	·	2.6	·
c1ccc2nc(N3CCN(Cc4ccc5c(c4)OCO5)CC3)cnc2c1	-15.1	-26.8	-0.5	-3.5	-17.7
Cn1c(=O)oc2cc(S(=O)(=O)NCCC(=O)NCCc3ccc(Cl)cc3)ccc21	-11.8	-25.2	-0.1	0.5	59.1*
CCc1ccc(NC(=O)C2CCCN(S(=O)(=O)c3cccc4cccnc34)C2)cc1 (centres undefined)	5.6	·	-1.1	·	·
COc1ccc(OC)c(CN2CCN(c3ccccc3OC)CC2)c1	-2.8	-20.1	-0.2	-2.4	-2.3
C/C(=N/NC(=O)CN(c1ccccc1)S(=O)(=O)c1ccccc1)c1ccccc1O	-17.2	-78.1	0.8	0.6	52.1*
CCOCc1nnc(NC(=O)c2ccc(OC)cc2)s1	-6.7	-4.6	0.9	1.7	32.9*
Cc1nnc(Sc2nc3c(c(=O)[nH]c(=O)n3C)n2CCc2ccccc2)s1	2.1	-1.4	-1.2	5.2	50.5*
COc1ccc(C(=O)CN2C(=O)N(c3ccc(C(C)=O)cc3)S(=O)(=O)c3ccccc32)cc1	-1.0	·	0.8	·	·
COc1cccc(/C=C/C(=O)OCC(=O)Nc2cc(C(F)(F)F)ccc2Cl)c1	-7.2	-2.6	2.3	-1.4	34.3*
COCCn1c(N)c(C#N)c2nc3ccccc3nc21	-5.3	-3.7	0.6	1.4	36.0*
CC1CCN(CCOc2ccccc2-c2ccccc2)CC1	-15.2	-13.9	-0.2	-5.2	75.0*
CC(=O)Oc1ccccc1N(C(C)=O)S(=O)(=O)c1ccc2ccccc2c1	-0.4	-6.4	0.9	-1.5	-12.2
COc1cccc(/C=N/N2C(=O)CSC2=S)c1O	-1.9	-2.1	-0.2	4.9	10.3
O=C(NCCc1csc(-c2ccc(C(F)(F)F)cc2)n1)c1ccc(F)c(F)c1	1.8	·	0.4	·	·
CCCCN1CCCC1CNC(=O)c1cc(C#N)c2ccccc2c1OC (centres undefined)	-26.6	·	1.2	·	84.4*
Cn1c(NCC(O)c2ccccc2)nc2c1c(=O)n(Cc1ccc(Cl)c(Cl)c1)c(=O)n2C (centres undefined)	·	54.1*	·	2.1	·

Assay outcomes: PubChem BioAssay, National Center for Advancing Translational Sciences (NCATS)
